Our source for the growth values is PubChem BioAssay (NCI).

About 83,000 compounds went through this panel and 20% of them were active in at least one assay; those are over-represented in the sample as a whole.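 Compound tested at a single concentration for 48 hours in 96-well plates; a percent growth value below 10 was scored as active.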 Values without a mark were called inactive. Calls of active or inactive are those of the source.

Test systems include NCI-H23 lung; NCI-H226 lung; NCI-H322M lung; HOP-62 NSCLC; NCI-H460 lung; HOP-92 NSCLC; NCI-H522 lung; A549/ATCC NSCLC; 786-0 renal; COLO 205 colon.
Holding throughout (test): NCI-60 one-dose screen, 48 h (100 = growth as untreated, 0 = no growth, -100 = all killed)
Conditions in all cases: 10 µM unless noted

As for `COc1ccc2c(c1)/C(=N/c1n[nH]c(=S)s1)C(=O)N2`, the growth is 93% in the test on NCI-H23 lung; 96.8% with NCI-H226 lung; 91.8% with NCI-H322M lung; 99.9% in the test with HOP-62 NSCLC; 92.9% with NCI-H460 lung; 92.8% with HOP-92 NSCLC. Also, the growth in the test on NCI-H522 lung was 76.3%; with A549/ATCC NSCLC, 83.7%; in the test with 786-0 renal it was 105%; with COLO 205 colon it was 118%.

Take `Cc1nc2cc(O)c(O)cc2cc1Oc1ccc(NC(=O)Nc2ccc(Cl)c(Cl)c2)cc1`: the growth was 62.8% with NCI-H23 lung; 38.3% in the test with NCI-H226 lung; 94% in the test with NCI-H322M lung; 35.7% with HOP-62 NSCLC; 62.1% with NCI-H460 lung; 37.5% in the test with HOP-92 NSCLC. The growth with NCI-H522 lung was 1.87% (active); with A549/ATCC NSCLC, 50.5%; in the test with 786-0 renal, 103%; with COLO 205 colon, 34.7%.

Turning to `CC1(C)CC(=O)c2c(nn(-c3ccc(Br)cc3)c2-c2cn(-c3ccccc3)nc2-c2cccnc2)C1`, the growth with NCI-H23 lung is 90.4%; with NCI-H226 lung it was 98.4%; in the test on NCI-H322M lung, 93%; in the test with HOP-62 NSCLC it was 81.3%; in the test on NCI-H460 lung, 97.5%; with HOP-92 NSCLC, 87.2%. Moreover, the growth with NCI-H522 lung was 85.6%; in the test with A549/ATCC NSCLC, 92.5%; in the test with 786-0 renal, 100%; in the test with COLO 205 colon it was 105%.

`O=C(CCCCCCN1CC(=O)N2[C@H](c3ccc(Cl)cc3)c3[nH]c4ccccc4c3C[C@@H]2C1=O)NO`: the growth in the test with NCI-H23 lung is 60.2%; in the test on NCI-H226 lung, 84.1%; with NCI-H322M lung it was 64.1%; with HOP-62 NSCLC, 61.9%; in the test with NCI-H460 lung, 54.2%; in the test on HOP-92 NSCLC, 44.4%. The growth in the test with NCI-H522 lung is 32.8%; with A549/ATCC NSCLC, 90.1%; with 786-0 renal it was 92.9%; in the test with COLO 205 colon, 57.3%.

Consider `O=C(Nc1ccccc1N1CCCC1=O)c1oc2ccc(F)cc2c1-c1cnn(-c2ccccc2)c1`, for which the growth with NCI-H23 lung is 61.9% [50 µM]; in the test on NCI-H226 lung it was 39.4% [50 µM]; in the test with NCI-H322M lung, 63% [50 µM]; in the test on HOP-62 NSCLC, 55.1% [50 µM]; in the test with NCI-H460 lung it was 28.1% [50 µM]; in the test with HOP-92 NSCLC, 29.1% [50 µM]. Further, the growth is 12.7% [50 µM] in the test on NCI-H522 lung, 37.5% [50 µM] in the test on A549/ATCC NSCLC, 21.3% [50 µM] with 786-0 renal and 47% [50 µM] with COLO 205 colon.

For the compound `CCN(CC)CCCOc1ccc2ncnc(Nc3ccc(Oc4cccc(C(F)(F)F)c4)c(Cl)c3)c2c1`, the growth with NCI-H23 lung was 15.4%; in the test on NCI-H226 lung, 73.1%; in the test with NCI-H322M lung, 16%; in the test on HOP-62 NSCLC, 13.6%; with NCI-H460 lung, -87.7% (active); in the test on HOP-92 NSCLC, 27.3%. Moreover, the growth in the test on NCI-H522 lung is -2.46% (active); with A549/ATCC NSCLC, 5.61% (active); in the test with 786-0 renal it was -83.9% (active); in the test with COLO 205 colon, -36.7% (active).

On to `C#CCOc1cccc(-c2ncnc3cc(NC(=O)C=C)ccc23)c1`, for which the growth in the test on NCI-H23 lung is 69%; in the test on NCI-H226 lung it was 69.9%; in the test on NCI-H322M lung, 70.3%; in the test on HOP-62 NSCLC, 36.4%; in the test with NCI-H460 lung, 29.1%; in the test with HOP-92 NSCLC, 14.9%. Moreover, the growth is 10.5% in the test on NCI-H522 lung, 44.5% in the test with A549/ATCC NSCLC, 29.9% in the test on 786-0 renal and 24.4% in the test with COLO 205 colon.

As for `CCOC(=O)/C=C1\S/C(=N\Nc2cc(=O)[nH]c3ccccc23)N(c2ccccc2)C1=O`, the growth in the test with NCI-H23 lung was 97.9%; in the test on NCI-H226 lung, 95.4%; with NCI-H322M lung, 101%; in the test on HOP-62 NSCLC, 92.1%; in the test on NCI-H460 lung it was 107%; in the test on HOP-92 NSCLC, 88.8%. The growth in the test with NCI-H522 lung was 96.7%; in the test with A549/ATCC NSCLC, 103%; in the test on 786-0 renal, 101%; in the test with COLO 205 colon it was 106%.

In the case of `CC1(C)N=C(N)N=C(N)N1c1ccc(CCCCc2ccccc2)c(Cl)c1`, the growth in the test on NCI-H23 lung is 6.38% (active); in the test with NCI-H226 lung, 34.7%; in the test with NCI-H322M lung, 31.6%; with HOP-62 NSCLC, 21.7%; in the test on NCI-H460 lung, 4.96% (active); in the test with HOP-92 NSCLC, 19.3%. Further, the growth was -6.62% (active) in the test with NCI-H522 lung, 15.9% with A549/ATCC NSCLC, 16.3% with 786-0 renal and -75.8% (active) in the test with COLO 205 colon.

Consider `O=C(CSc1nc(-c2ccccc2)cc(=O)[nH]1)Nc1nc(-c2ccccc2)cs1`, for which the growth in the test on NCI-H23 lung is 84.3%; in the test on NCI-H226 lung, 76.2%; in the test on NCI-H322M lung, 93.4%; in the test on HOP-62 NSCLC it was 109%; in the test with NCI-H460 lung, 106%; in the test with HOP-92 NSCLC, 72.5%. Moreover, the growth with NCI-H522 lung is 74.4%; in the test on A549/ATCC NSCLC, 95.3%; in the test on 786-0 renal, 103%; in the test with COLO 205 colon, 115%.

On to `COc1ccc(/C=C/c2c(C(=O)/C=C/c3ccccc3)c(C)nc3ccccc23)cc1`, for which the growth in the test on NCI-H23 lung was 20%; with NCI-H226 lung, 45.5%; in the test with NCI-H322M lung, 28.4%; with HOP-62 NSCLC it was -13.9% (active); in the test on NCI-H460 lung, -48.1% (active); with HOP-92 NSCLC, 66.2%. Also, the growth was -24.5% (active) in the test on NCI-H522 lung, 20.2% with A549/ATCC NSCLC, 13.5% in the test with 786-0 renal and 3.63% (active) in the test with COLO 205 colon.

With `COC(=O)c1c2c(c(C)[n+]([O-])c1C)C(=O)C(NCc1ccc(OC)cc1)=CC2=O`, the growth was 27.5% in the test with NCI-H23 lung; 81.7% in the test on NCI-H226 lung; 6.55% (active) in the test on NCI-H322M lung; 47.7% with HOP-62 NSCLC; 10.2% in the test on NCI-H460 lung; 36.9% in the test with HOP-92 NSCLC. The growth is -5.69% (active) in the test on NCI-H522 lung, 4.4% (active) with A549/ATCC NSCLC, 54.2% in the test with 786-0 renal and -45.2% (active) in the test on COLO 205 colon.

On to `COc1ccc(/C=C/C(=O)c2cc3c(N)c(C(=O)Nc4cccc(Cl)c4C)sc3nc2C)cc1`, for which the growth with NCI-H23 lung was 19.8%; with NCI-H226 lung, 34.8%; in the test with NCI-H322M lung, 33.1%; with HOP-62 NSCLC, 20.7%; with NCI-H460 lung, 0.238% (active); in the test on HOP-92 NSCLC, 39.2%. For the same compound, the growth with NCI-H522 lung is -8.5% (active); in the test on A549/ATCC NSCLC it was 17.6%; in the test with 786-0 renal, 4.44% (active); in the test with COLO 205 colon, -28.9% (active).
